# Experiments:
# Details in all cases: concentration: 1 μM,replicates: in singlicate; n = 1
# STK36 = tested on: STK36
# STK39 = tested on: STK39
# SYK = tested on: SYK
# SgK110 = tested on: SgK110
# TAK1 = tested on: T1, TAK1
# T1 construct: gene MAP3K7
# TAOK1 = tested on: TAOK1
# TAOK2 = tested on: TAOK2
# TAOK3 = tested on: TAOK3
# TBK1 = tested on: TBK1
# TEC = tested on: TEC
# 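Also: KINOMEscan kinase panel screen.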
Structure (SMILES),%Inh (STK36) [%],%Inh (STK39) [%],%Inh (SYK) [%],%Inh (SgK110) [%],%Inh (TAK1) [%],%Inh (TAOK1) [%],%Inh (TAOK2) [%],%Inh (TAOK3) [%],%Inh (TBK1) [%],%Inh (TEC) [%]
Nc1nc(Nc2ccccc2)cc(-c2ccc3c(N)n[nH]c3c2)n1 [GSK2225749],24,0,0,0,36,32,2,23,28,0
Cl.Cl.Nc1nc(-c2ccc3c(N)n[nH]c3c2)cc(N2CCCC(NC(=O)c3ccccc3)C2)n1 (stereo not drawn) [GSK2286775],0,0,0,0,0,0,0,0,76,6
Cc1ccc2c(-c3ccncc3)c(-c3ccc(F)cc3)nn2c1.Cl [GW461484],53,21,26,0,70,0,0,0,21,0
C=CC(=O)Nc1cc2c(Nc3ccc(F)c(Cl)c3)ncnc2cc1OCCCN1CCOCC1 [GW781483],–,22,6,0,20,0,0,0,0,39
NC(=O)c1cc(-c2ccccc2)cc2c(C3CCNCC3)c[nH]c12 [GSK301362],3,15,34,0,0,95.8,28,90,12,24
C[C@@H]1CCN(C(=O)CC#N)C[C@@H]1N(C)c1ncnc2[nH]ccc12,0,0,–,50,–,0,0,0,10,39
CC(C)Nc1cc(-c2ccc3c(N)n[nH]c3c2)nc(N)n1 [GSK2221681],0,3,3,0,2,4,0,0,35,0
CCN(CC)CCCCNc1ncc2cc(-c3c(Cl)cccc3Cl)c(NC(=O)NC(C)(C)C)nc2n1,77,0,11,25,57,99.2,99.5,99.5,0,0
Cl.Cl.NC[C@H](Cc1ccc(C(F)(F)F)cc1)NC(=O)c1cc(Br)c(-c2ccnc3[nH]ccc23)s1 [GSK1487252],0,7,10,75,11,2,0,0,4,8
CN(C)CCOc1ccc(-c2cc(-c3c[nH]nc3-c3ccccn3)ccn2)cc1 [GW835314],47,0,26,0,26,23,0,0,18,13
Cl.Oc1cc(-c2nc(-c3ccccc3)[nH]c2-c2ccncc2)ccc1Cl [SB-386023],53,0,0,32,9,11,29,5,10,1
Cl.Cl.NC[C@H](CC1CCCCC1)NC(=O)c1cc(Br)c(-c2ccnc3[nH]ccc23)s1 [GSK1581427],0,6,19,82,0,42,0,4,1,0
Cc1occc1-c1nc(N)c(OC[C@@H](N)Cc2c[nH]c3ccccc23)cc1-c1cc2c(C)n[nH]c2cn1 [GSK1660450],67,4,0,0,97.2,99.6,89,99.6,6,0
CC(C)N1C(=O)Cc2cc(Nc3ncc(C(F)(F)F)c(NCc4cccc(S(C)(=O)=O)c4)n3)ccc21,0,33,87,0,70,0,0,0,86,10
Cc1n[nH]c2ccc(-c3cc(OC[C@@H](N)Cc4ccccc4)cnc3-c3ccoc3)cc12.O=C(O)C(F)(F)F.O=C(O)C(F)(F)F [GSK507358],0,0,0,0,97.9,92.4,5,74,18,0
COc1ccc(C[C@@H](CN)NC(=O)c2cc(Br)c(-c3ccnc4[nH]ccc34)s2)cc1.Cl.Cl [GSK1389063],0,16,39,85,75,87,27,60,1,0
O=C(NCCNc1ccnc(NCc2ccc(F)cc2)n1)c1cc2ccccc2s1 [GSK1379944],2,1,14,17,0,0,14,0,19,21
O=C(NCCCN1CCOC1=O)c1cnc(NCc2cc(Cl)ccc2Cl)nc1NC1CCCC1,10,0,15,0,0,0,10,0,24,18
Cc1ccc(-n2nc(C(C)(C)C)cc2NC(=O)Nc2ccc(OCCN3CCOCC3)c3ccccc23)cc1 [GW839464],0,0,9,22,76,0,1,0,31,34
CN(C)CC(O)COc1ccc(Nc2nccc(-c3cnn4nc(N5CCOCC5)ccc34)n2)cc1 (stereo not drawn) [GW767488],56,79,4,0,63,59,34,37,58,7
Cc1cc(C(=O)Nc2ccc(Oc3ccc4nc(NC(=O)C5CC5)cn4n3)cc2)nn1-c1ccccc1,0,7,22,0,0,0,1,0,57,37
Cc1cc2cn[nH]c2cc1-c1cccc2c(N)c(C(N)=O)nnc12,0,47,20,0,69,83,37,39,47,94.9
C[C@@H](Oc1cc(-c2cnn(C3CCNCC3)c2)cnc1N)c1c(Cl)ccc(F)c1Cl,0,0,8,83,33,31,48,36,65,2
CNC(=O)c1ccccc1Sc1ccc2c(/C=C/c3ccccn3)n[nH]c2c1,24,0,5,0,15,0,0,0,36,0
C[C@H]1Oc2cc(cnc2N)-c2c(nn(C)c2C#N)CN(C)C(=O)c2ccc(F)cc21,12,0,38,21,0,0,13,0,33,0
CCN(CC)CCOc1ccc(Nc2ncc3cc(-c4c(Cl)cccc4Cl)c(=O)n(C)c3n2)cc1 [SB-601273],99.5,60,89,84,65,99.1,99.4,99.9,42,89
CCn1c(-c2nonc2N)nc2c(C#CC(C)(C)O)nc(OCCN)cc21.Cl.Cl [GSK902056],0,17,0,0,0,0,0,0,0,1

# — publication PMC5540273 (PLoS ONE, 2017)
